The subject of experiment [1] is Zika virus NS2B-NS3 protease. As to the kind of experiment: Primary screen GU AMC qHTS for Zika virus inhibitors (AID 1347154).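 For activity change, negative = inhibition: 0% = no-inhibitor control and -100% = no-enzyme control.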 Note: nearly all actives have a fitted effect of over 70% in size. Note: potency is the fitted concentration of half-maximal effect. An outline of the steps:
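Unlinked Zika NS2B hydrophilic domain/NS3 protease domain noncovalent complex (25 nM final) in 10 mM Tris-HCl pH 8.0, 0.01% Tween 20, with AMC peptide substrate. Fluorescence (ex 340, em 450 nm) change over 15 min, room temperature; percent inhibition fitted to 4-parameter Hill equation.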

Experiment [2] can be described thus: Primary qHTS for small molecule stabilizers of the endoplasmic reticulum resident proteome: Secreted ER Calcium Modulated Protein (SERCaMP) assay (AID 1508630). Note: % is set by controls: 0 for no effect and ±100 for the full control effect. The method in brief:
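The SH-SY5Y reporter protocol was run at 3 concentrations up to 38.3 uM (primary) or 11 concentrations (follow-up): 16 h compound, 100 nM thapsigargin for 4 h, then extracellular luciferase luminescence.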

Inconclusive results are not listed. A number with no mark means an inactive call. Activity calls are given as the source filed them. Calls come from the whole dose curve; as a rule, active = well fitted curve in the direction sought with a large enough effect; inconclusive = small, poorly fitted or top-dose-only effect, or another doubt; inactive = no such curve, though single readings can be large; an effect the other way counts as inactive or inconclusive. Where a SMILES comes first, the peptide text is derived from it. The star is where a group is joined. Cbz = O=C(OCc1ccccc1)*; CH2F = FC*

For the molecule `Nc1ncnc2c1ncn2[C@H]1O[C@@H](CSCC[C@@H](N)C(=O)O)[C@H](O)[C@@H]1O`, the Potency result in experiment [1] and in experiment [2] was “inactive” throughout.

`COc1c(C=O)c(O)cc2c1C(=O)c1ccccc1C2=O`: the Potency result in experiment [1] and in experiment [2] was “inactive” throughout.

Regarding `Cc1[nH]c(/C=C2/C(=O)Nc3ccc(S(=O)(=O)Cc4c(Cl)cccc4Cl)cc32)c(C)c1C(=O)N1CCCC1CN1CCCC1` (configuration not stated), the Potency result in experiment [1] and in experiment [2] was “inactive” throughout.

As for `O=[N+]([O-])c1cc2nc(O)c(O)nc2cc1[N+](=O)[O-]`, the Potency entry in experiment [1] and in experiment [2] was “inactive” throughout.

On to `c1ccc(Oc2nc(NC3CCCCC3)c3[nH]cnc3n2)cc1`, for which the Potency entry in experiment [1] and in experiment [2] was “inactive” throughout.

As to `CCCCC/C=C\C\C=C/C=C/C=C/[C@@H](SC[C@H](NC(=O)CC[C@H](N)C(=O)O)C(=O)NCC(=O)O)[C@@H](O)CCCC(=O)O`, the figures for the activity change, negative = inhibition in experiment [1] and in experiment [2] were 8.51% [at 0.59 µM] and -14.5% [at 0.478 µM], respectively.

With `CC(C)[C@H]1c2ccc(F)cc2CC[C@@]1(CCN(C)CCCc1nc2ccccc2[nH]1)OC(=O)C1CC1`, the Potency result in experiment [1] and in experiment [2] was “inactive” each time.

For `COC(=O)CNC(=O)C(=O)OC`, the activity change, negative = inhibition in experiment [1] was 11.4% [at 6.83 µM]; in experiment [2], -16.2% [at 3.88 µM].

For `O=C(O)[C@@H]1CN[C@@H](C(=O)O)C1`, the Potency result in experiment [1] and in experiment [2] was “inactive” in each case.

On to `CO[C@H]1C[C@@H]2CC[C@@H](C)[C@@](O)(O2)C(=O)C(=O)N2CCCC[C@H]2C(=O)OC([C@H](C)C[C@@H]2CC[C@@H](O)[C@H](OC)C2)CC(=O)[C@H](C)/C=C(\C)[C@@H](O)[C@@H](OC)C(=O)[C@H](C)C[C@H](C)/C=C/C=C/C=C/1C` (some centres not stated), for which the Potency entry in experiment [1] and in experiment [2] was “inactive” in each case.

`N[C@@H](Cc1cc(I)c(Oc2ccc(O)cc2)c(I)c1)C(=O)O`: the Potency result in experiment [1] and in experiment [2] was “inactive” in each case.

For `CN(C)C(=O)n1nnnc1Cc1ccc(-c2ccccc2)cc1`, the Potency result in experiment [1] and in experiment [2] was “inactive” each time.

On to `CCC(=O)NC1CCc2cccc(OC)c2C1` (configuration not stated), for which the Potency result in experiment [1] and in experiment [2] was “inactive” each time.

Regarding `CCC1Cc2cc(O)ccc2C2=C1c1ccc(O)cc1CC2CC` (configuration not stated), in experiment [1], the Potency is 3.77 µM (active). Besides, the Potency entry in experiment [2] was “inactive”.

Consider `C[C@@H](N)CCCP(=O)(O)O`, for which the Potency result in experiment [1] and in experiment [2] was “inactive” each time.

As to `N[C@@H](C(=O)O)[C@@H](CC(=O)O)c1ccc(Cl)cc1`, the Potency entry in experiment [1] and in experiment [2] was “inactive” throughout.

As for `CCCCCCCC/C=C\CCCCCCCC(=O)OCC(CO)OC(=O)CCCCCCC/C=C\CCCCCCCC` (configuration not stated), the activity change, negative = inhibition in experiment [1] was -0.778% [at 6.83 µM]; in experiment [2], 17.1% [at 3.88 µM].

As for `COC(C)(C)CCCC(C)C/C=C/C(C)=C/C(=O)O` (configuration not stated), the Potency entry in experiment [1] and in experiment [2] was “inactive” each time.

On to `COC(=O)C[C@H](NC(=O)[C@H](C)NC(=O)[C@@H](NC(=O)OCc1ccccc1)C(C)C)C(=O)CF` (Cbz-Val-Ala-Asp(OMe)-CH2F), for which the Potency result in experiment [1] and in experiment [2] was “inactive” each time.

For `CNc1ncnc2c1ncn2[C@H]1C[C@H](O)[C@@H](CO)O1`, the Potency result in experiment [1] and in experiment [2] was “inactive” in each case.

Consider `Oc1ccc(-c2c(-c3ccccc3)nn3c(C(F)(F)F)cc(C(F)(F)F)nc23)cc1`, for which the Potency result in experiment [1] and in experiment [2] was “inactive” throughout.

Take `CCCCC[C@H](O)/C=C/[C@@H]1[C@@H](C/C=C\CCCC(=O)O)[C@@H](O)C[C@@H]1O`: the activity change, negative = inhibition in experiment [1] was 11.6% [at 6.83 µM]; in experiment [2], -25.7% [at 3.88 µM].

With `NC(CC(=O)Nc1ccc(Oc2cc(F)c(F)cc2Br)cc1)C(=O)O` (configuration not stated), the Potency result in experiment [1] and in experiment [2] was “inactive” throughout.

For the molecule `O=C(O)c1ccncc1`, the Potency entry in experiment [1] and in experiment [2] was “inactive” throughout.

Consider `C[C@@H](Cc1ccccc1)Nc1ncnc2c1ncn2[C@@H]1O[C@H](CO)[C@@H](O)[C@H]1O`, for which the Potency result in experiment [1] and in experiment [2] was “inactive” each time.

Take `CCCCCCCCCC(=O)N[C@H](CN1CCOCC1)[C@H](O)c1ccccc1`: the activity change, negative = inhibition in experiment [1] is 6.71% [at 6.83 µM]; in experiment [2], 9.26% [at 3.88 µM].

In the case of `COc1ccc(CCNC(=O)C(=O)c2c[nH]c3ccccc23)cc1`, the Potency entry in experiment [1] and in experiment [2] was “inactive” each time.

Consider `CC(C)C[C@H](NC(=O)[C@H](CCCCN)NC(=O)[C@H](CCCNC(=N)N)NC(=O)[C@H](C)NC(=O)[C@H](CO)NC(=O)[C@H](CCCCN)NC(=O)[C@H](CCCNC(=N)N)NC(=O)[C@H](C)NC(=O)CNC(=O)[C@@H](NC(=O)[C@H](Cc1ccccc1)NC(=O)CNC(=O)CNC(=O)[C@@H](N)Cc1ccccc1)[C@H](C)O)C(=O)N[C@@H](C)C(=O)N[C@@H](CC(N)=O)C(=O)N[C@@H](CCC(N)=O)C(=O)O`, for which the values for the activity change, negative = inhibition in experiment [1] and in experiment [2] were -13.5% [at 6.83 µM] and 13.9% [at 3.88 µM], respectively.

Turning to `CC(=O)N[C@@H](CSC/C=C(\C)CC/C=C(\C)CC/C=C(\C)CCC=C(C)C)C(=O)O`, the Potency result in experiment [1] and in experiment [2] was “inactive” throughout.

On to `CCCC1OC2CC3C4CCC5=CC(=O)C=CC5(C)C4C(O)CC3(C)C2(C(=O)CO)O1` (configuration not stated), for which the Potency result in experiment [1] and in experiment [2] was “inactive” each time.

As for `CC(C)=CCN1CCC2(CCc3ccccc32)CC1`, the Potency result in experiment [1] and in experiment [2] was “inactive” throughout.

As to `CCCCC/C=C\C/C=C\C/C=C\C/C=C\CCCCCC(=O)O`, the activity change, negative = inhibition in experiment [1] is -5.55% [at 6.83 µM]; in experiment [2] it was 14.9% [at 3.88 µM].

Take `CCCCCCCCCCCCCCCCOC[C@H](COP(=O)([O-])OCC[N+](C)(C)C)OC(=O)NC`: the results for the activity change, negative = inhibition in experiment [1] and in experiment [2] were 0.721% [at 6.83 µM] and 5.26% [at 3.88 µM], respectively.

`CC1=C(/C=C/C(=C/C=C/C(C)=C/C(=O)O)c2ccc(C)cc2)C(C)(C)CCC1`: the Potency entry in experiment [1] and in experiment [2] was “inactive” throughout.

For `CCCCCCCCCCCCCCCC(=O)N[C@@H](COP(=O)(O)O)C(=O)O`, the activity change, negative = inhibition is 6.63% [at 6.83 µM] in experiment [1] and 2.76% [at 3.88 µM] in experiment [2].

`Nc1c(S(=O)(=O)O)cc(Nc2cccc3ccccc23)c2c1C(=O)c1ccccc1C2=O`: the Potency result in experiment [1] and in experiment [2] was “inactive” throughout.

Turning to `Cn1cnc2c(ncn2[C@@H]2O[C@H](CO)[C@@H](O)[C@H]2O)c1=N`, the Potency entry in experiment [1] and in experiment [2] was “inactive” each time.

Regarding `N[C@H](CS)C(=O)O`, the Potency entry in experiment [1] and in experiment [2] was “inactive” each time.

For the molecule `CCCCCCCC/C=C\CCCCCCCCOC[C@H](COP(=O)([O-])OCC[N+](C)(C)C)OC(C)=O`, the figures for the activity change, negative = inhibition in experiment [1] and in experiment [2] were 11.8% [at 6.83 µM] and -15.7% [at 3.88 µM], respectively.

Regarding `CCCCCCCC/C=C\C/C=C\C/C=C\CCCC(=O)O`, the activity change, negative = inhibition in experiment [1] was -5.55% [at 6.83 µM]; in experiment [2] it was 18.3% [at 3.88 µM].

Turning to `CCc1c2c(nc3ccc(OC(=O)N4CCC(N5CCCCC5)CC4)cc13)-c1cc3c(c(=O)n1C2)COC(=O)C3(O)CC` (configuration not stated), in experiment [1], the Potency was 29.9 µM (active). Besides, in experiment [2], the Potency result was “inactive”.

With `CCCCCCCCCCCCCC(=O)N[C@H](C)[C@@H](O)c1ccccc1`, the activity change, negative = inhibition in experiment [1] is 6.45% [at 6.83 µM]; in experiment [2] it was -4.17% [at 3.88 µM].

For `NCCn1oc(=O)[nH]c1=O`, the Potency entry in experiment [1] and in experiment [2] was “inactive” in each case.

In the case of `O=C(Nc1ccccc1)C12CC1/C(=N\O)c1ccccc1O2` (configuration not stated), the Potency entry in experiment [1] and in experiment [2] was “inactive” throughout.

Turning to H-LVVYPWTQR-OH, the activity change, negative = inhibition in experiment [1] was 5.8% [at 6.83 µM]; in experiment [2] it was 18.2% [at 3.88 µM].

As to `O=C(O)CCc1cc(I)c(O)c(I)c1`, the Potency entry in experiment [1] and in experiment [2] was “inactive” in each case.

Source of the values: PubChem BioAssay (NCATS).
